# Measured values taken from the supplement of paper PMC13380429.
# Columns and labels:
# [1] = system: Vero E6 infected with SARS-CoV-2; assay: morphology score (similarity to uninfected cells); higher = more like uninfected cells; conditions: 24 h
# [2] = system: Vero E6 infected with SARS-CoV-2; assay: SARS-CoV-2 infection rate relative to infected DMSO; higher = more infection, active = 60 or less; conditions: 24 h
Compound,morphology score [1],SARS-CoV-2 infection rate [2]
Cc1cc(N2CCN([C@@H]3CN[C@H](C(=O)N4CCSC4)C3)CC2)n(-c2ccccc2)n1 [teneligliptin] (10 µM),0.062,112% (inactive)
Cn1nc(-c2cccc(F)c2)n(C)c1=S [suritozole] (10 µM),0.141,101% (inactive)
CCCCCCCCCCC(C)(C)C(=O)Nc1c(OC)cc(OC)cc1OC (10 µM),-0.024,111% (inactive)
Cc1ccc2cc(-c3c(C)ccc(C(=O)c4c(-c5ccccc5)n(C)n(-c5ccccc5)c4=O)c3N)ccc2n1 (10 µM),0.0631,76% (inactive)
CC(C)=CCC/C(C)=C/CC/C(C)=C/CCC(=O)OC/C=C(\C)CCC=C(C)C [geranyl-farnesylacetate] (10 µM),-0.0168,99% (inactive)
CC1Cc2ccccc2N1NC(=O)c1ccc(Cl)c(S(N)(=O)=O)c1 (stereo not given) [indapamide] (10 µM),0.0243,112% (inactive)
O=C1c2cccnc2OC[C@@H]2CCCN12 (10 µM),-0.0333,108% (inactive)
Cc1ccc(C(=O)c2cc(O)c(O)c([N+](=O)[O-])c2)cc1 [tolcapone] (10 µM),0.192,110% (inactive)
CC(C)(C)NCC(O)CSc1nc(-c2ccc(C(N)=O)s2)cs1 (stereo not given) [arotinolol] (10 µM),0.0582,106% (inactive)
CNC(=O)c1ccc2c(c1)S(=O)(=O)c1ccccc1C2=O (10 µM),-0.0141,108% (inactive)
CC(=O)c1ccc2c(c1)N(CCCN(C)C)c1ccccc1S2 [acepromazine] (10 µM),0.192,104% (inactive)
NCCCC[C@H](NC(=O)[C@@H]1CCCN1C(=O)[C@@H]1CSSC[C@H](N)C(=O)N[C@@H](Cc2ccc(O)cc2)C(=O)N[C@@H](Cc2ccccc2)C(=O)N[C@@H](CCC(N)=O)C(=O)N[C@@H](CC(N)=O)C(=O)N1)C(=O)NCC(N)=O [lypressin] (10 µM),0.164,91% (inactive)
C=CCN(C)CCCCCCOc1ccc(C(=O)c2ccc(Br)cc2)c(F)c1 (10 µM),0.728,33.5% (active)
Cc1ccc(C23CNCC2C3)cc1 (stereo not given) [bicifadine] (10 µM),0.0287,107% (inactive)
O=C1C2CCN(CC2)C1(CO)CO (10 µM),0.273,83.5% (inactive)
CC1=C(/C=C/C(C)=C/C=C/C(C)=C/CO)C(C)(C)CCC1 [retinol] (10 µM),-0.0178,110% (inactive)
CCCCNc1ccc(C(=O)OCCN(C)C)cc1 [tetracaine] (10 µM),-0.144,116% (inactive)
O=C(Cn1c(=O)sc2ccc(Cl)cc21)N1CCN(CCO)CC1 [tiaramide] (10 µM),0.00737,104% (inactive)
CCOc1cc(C=O)ccc1O [ethyl-vanillin] (10 µM),0.19,100% (inactive)
CN(C/C=C/C#CC(C)(C)C)Cc1cccc2ccccc12 [terbinafine] (10 µM),0.413,81% (inactive)
COc1c(-c2ccc3cc(NS(C)(=O)=O)ccc3c2)cc(-n2ccc(=O)[nH]c2=O)cc1C(C)(C)C [dasabuvir] (10 µM),0.123,106% (inactive)
COc1ccc(C(C)(C)C)cc1CN[C@H]1C2CCN(CC2)[C@H]1C(c1ccccc1)c1ccccc1 [maropitant] (0.833333 µM),0.103,104% (inactive)
N=C(N)NCCC[C@H](N)C(=O)O [L-arginine] (10 µM),0.0506,113% (inactive)
CC(=O)[C@@]1(O)CC[C@H]2[C@@H]3C[C@H](C)C4=CC(=O)C=C[C@]4(C)[C@@]3(F)[C@@H](O)C[C@@]21C [fluorometholone] (10 µM),0.02,110% (inactive)
Cn1c([N+](=O)[O-])cnc1COC(N)=O [ronidazole] (10 µM),-0.00677,114% (inactive)

Compound,morphology score [1],SARS-CoV-2 infection rate [2]
CNCCCN1c2ccccc2CCc2ccccc21 [desipramine] (10 µM),0.212,81% (inactive)
CCCCCCN(CCCCCC)C(=O)Cc1c(-c2ccc(F)cc2)[nH]c2ccccc12 (10 µM),-0.0301,106% (inactive)
O=C(N[C@H]1CCN(C(=O)c2cc(C(F)(F)F)cc(C(F)(F)F)c2)[C@H](Cc2ccc(Cl)cc2)C1)c1ccnc2ccccc12 (10 µM),0.195,81.5% (inactive)
CCCCN1CCCCC1C(=O)Nc1c(C)cccc1C (stereo not given) [bupivacaine] (10 µM),0.0282,110% (inactive)
CCCCCCCC/C=C\CCCCCCCC(N)=O [oleamide] (10 µM),0.242,94.5% (inactive)
CCN(CC)CCOC(=O)C(c1ccccc1)C1CCCCC1 (stereo not given) [drofenine] (10 µM),0.275,99.5% (inactive)
O=C(CCc1ccc(O)cc1)c1c(O)cc(O)cc1O [phloretin] (10 µM),0.241,104% (inactive)
C[C@@H]1C[C@H]2[C@@H]3CCC4=CC(=O)C=C[C@]4(C)[C@@]3(Cl)[C@@H](O)C[C@]2(C)[C@@]1(OC(=O)c1ccco1)C(=O)CCl (10 µM),0.481,78% (inactive)
CN(C)CCCSC(=N)N [dimaprit] (10 µM),0.245,94.5% (inactive)
Cc1ccc(S(=O)(=O)/C=C/C#N)cc1 (0.833333 µM),0.173,112% (inactive)
Cc1ccc(-n2sc(=O)n(Cc3ccc(F)cc3)c2=O)cc1 (10 µM),0.218,96% (inactive)
c1nc(CC2CCNCC2)c[nH]1 [immepip] (10 µM),0.0471,101% (inactive)
COc1cccc(NC(=O)/C=C/c2ccc(Cl)cc2)c1 (10 µM),-0.0484,99.5% (inactive)
CC(C(=O)O)c1ccc(CC2CCCC2=O)cc1 (stereo not given) [loxoprofen] (10 µM),-0.0253,108% (inactive)
O=C(O)c1ccccc1Nc1cc(Cl)ccc1C(=O)O [lobenzarit] (10 µM),0.04,113% (inactive)
CC(C)CCC[C@@H](C)[C@H]1CC[C@H]2[C@@H]3CC=C4C[C@@H](O)CC[C@]4(C)[C@H]3CC[C@]12C [cholesterol] (10 µM),0.178,98% (inactive)
CN(C)CCCC1(c2ccc(F)cc2)OCc2cc(C#N)ccc21 (stereo not given) [citalopram] (10 µM),-0.167,107% (inactive)
Cc1[nH]c(/C=C2\C(=O)Nc3ccc(S(=O)(=O)Cc4c(Cl)cccc4Cl)cc32)c(C)c1C(=O)N1CCC[C@@H]1CN1CCCC1 (0.833333 µM),0.159,106% (inactive)
C=Cc1c(C)c2cc3nc(c(CC(=O)O)c4[n-]c(cc5nc(cc1[n-]2)C(C)=C5CC)c(C)c4C(=O)O)[C@@H](CCC(=O)O)[C@@H]3C.[Cu+2] [chlorophyllin-copper] (10 µM),-0.0712,108% (inactive)
NC(=O)c1ccc[n+]([C@@H]2O[C@H](COP(=O)([O-])OP(=O)(O)OC[C@H]3O[C@@H](n4cnc5c(N)ncnc54)[C@H](O)[C@@H]3O)[C@@H](O)[C@H]2O)c1 [nadide] (10 µM),-0.0496,94% (inactive)
Cc1ncc([N+](=O)[O-])n1CC(O)CN1CCOCC1 (stereo not given) [morinidazole] (10 µM),0.12,111% (inactive)
COc1cc(OC)c2c(=O)[nH]c(-c3cc(C)c(OCCO)c(C)c3)nc2c1 [apabetalone] (0.833333 µM),0.0872,106% (inactive)
C[C@H]1NC(=O)NC1=O [5-methylhydantoin-(D)] (10 µM),0.121,102% (inactive)
CCn1c(=O)/c(=C2\Sc3ccccc3N2C)s/c1=C\c1cccc[n+]1CC (10 µM),0.136,106% (inactive)
CCC[C@H](N[C@@H](C)C(=O)N1[C@H](C(=O)O)C[C@@H]2CCCC[C@@H]21)C(=O)O [perindoprilat] (10 µM),0.276,104% (inactive)
